PubChem BioAssay
The source made the active and inactive calls.

What was measured:
Albumin (Bos taurus) = Albumin (Bos taurus) (UniProt P02769); experiment: bovine serum albumin binders on microarray, profiling panel, artefact control for SMM control protein annotation, biochemical, small-molecule microarray, Alexa647 label, 635/667 nm fluorescence (AID 1118); conditions: BSA-A647 binding, fluorescence 635 nm, higher = more signal;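 also: score merges 667 nm emission intensity and signal-to-noise per printed compound spot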
Sequence of Albumin (Bos taurus) (P02769 whole entry, looked up): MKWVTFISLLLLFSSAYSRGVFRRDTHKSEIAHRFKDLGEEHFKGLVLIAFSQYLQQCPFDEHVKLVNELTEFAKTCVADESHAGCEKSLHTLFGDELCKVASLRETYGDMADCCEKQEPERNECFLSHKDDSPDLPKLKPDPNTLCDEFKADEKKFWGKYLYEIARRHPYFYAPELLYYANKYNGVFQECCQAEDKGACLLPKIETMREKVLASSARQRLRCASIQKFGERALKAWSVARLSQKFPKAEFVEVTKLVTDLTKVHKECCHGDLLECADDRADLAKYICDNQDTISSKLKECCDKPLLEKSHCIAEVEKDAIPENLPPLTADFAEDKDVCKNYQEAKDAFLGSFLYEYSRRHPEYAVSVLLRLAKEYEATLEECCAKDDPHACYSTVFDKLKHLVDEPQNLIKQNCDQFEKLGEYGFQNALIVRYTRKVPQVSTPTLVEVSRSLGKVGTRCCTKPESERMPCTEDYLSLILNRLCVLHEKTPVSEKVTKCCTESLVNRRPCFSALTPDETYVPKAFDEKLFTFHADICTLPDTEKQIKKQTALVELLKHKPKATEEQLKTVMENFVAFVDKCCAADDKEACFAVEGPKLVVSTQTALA

[1] = small-molecule microarray binders of probe aXIP, primary screen, biochemical, NeuroSMM set, 635/667 nm fluorescence (AID 1119); conditions: higher = more signal, called active from +8 up or from −8 down;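 also: probe is the protein aXip251-270 applied at 1 µg/mL to compound-printed slides; binding of probe to printed compounds measured as 667 nm fluorescence plus signal to noise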
[2] = small-molecule binders of probe aNOTCH3, primary screen, biochemical, small-molecule microarray, 635/667 nm fluorescence (AID 1120); conditions: higher = more signal;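 also: probe is a biotin-tagged antibody raised against NOTCH3 rather than NOTCH3 protein; score merges spot fluorescence near 667 nm with spot signal to noise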
[3] = small-molecule binders of probe aNOTCH2, primary screen, biochemical, small-molecule microarray, 635/667 nm fluorescence (AID 1121); conditions: higher = more signal;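 also: score merges feature fluorescence read at 667 nm with its signal to noise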
[4] = molecular target: Carbonic anhydrase 2 (Homo sapiens) (UniProt P00918); experiment: CAII small-molecule binders, profiling panel, biochemical, small-molecule microarray, Alexa647-labelled CAII (AID 1122); conditions: CAII-A647 binding fluorescence, higher = more signal
[5] = COS7 lysate on small-molecule microarray, probe aHis, 635 nm (AID 1123); conditions: COS7 cell lysate, fluorescence, higher = more signal;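 also: z-score combines 667nm fluorescence intensity with signal-to-noise per printed compound spot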
[6] = compound binding in COS7 lysate, probe aLAP1, primary screen, cell lysate, small-molecule microarray (AID 1124); conditions: probe aLAP1, fluorescence, higher = more signal;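 also: lysate comes from COS7 cells expressing LAP1 and is applied at 0.3 µg/mL; score merges spot fluorescence near 667 nm with signal-to-noise over triplicate slides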
Sam68 (KHDRBS1) = experiment: Sam68 small-molecule binders, primary screen, biochemical, small-molecule microarray, 635 nm fluorescence (AID 1125); conditions: small-molecule microarray binding, higher = more signal;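 also: score merges 667 nm channel intensity with signal to noise over triplicate slides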
[7] = tested on: Chordin-like protein 2 (CHRDL2); experiment: CHRDL2 small-molecule binders, primary screen, biochemical, small-molecule microarray, 635 nm fluorescence (AID 1126); conditions: small-molecule microarray binding, fluorescence 635 nm; higher = more signal;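 also: printed compound slides probed with Chrdl2 protein at 4 µg/mL for 1 h at 4 C; score merges 667 nm emission intensity with signal to noise over three replicate slides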
[8] = molecular target: Concanavalin-A (Canavalia ensiformis) (UniProt P02866); experiment: ConA small-molecule binders, primary screen, artefact control for SMM control protein annotation, biochemical, small-molecule microarray, Alexa647 label, 635 nm (AID 1127); conditions: ConA-A647 binding fluorescence, higher = more signal;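 also: z combines 667 nm emission intensity with signal-to-noise across three replicate slides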
Sequence of Concanavalin-A (Canavalia ensiformis) (P02866 whole entry, looked up): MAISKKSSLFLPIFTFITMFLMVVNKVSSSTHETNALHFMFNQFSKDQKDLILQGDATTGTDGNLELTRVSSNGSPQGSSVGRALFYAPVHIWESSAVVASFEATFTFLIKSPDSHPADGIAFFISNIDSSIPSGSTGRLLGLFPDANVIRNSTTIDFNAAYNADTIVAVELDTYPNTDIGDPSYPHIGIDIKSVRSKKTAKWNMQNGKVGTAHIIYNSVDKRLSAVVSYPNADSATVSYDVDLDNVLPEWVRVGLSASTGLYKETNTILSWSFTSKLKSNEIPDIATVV

[9] = anti-His antibody binders, primary screen, artefact control for SMM control protein annotation, biochemical, small-molecule microarray, 635 nm fluorescence (AID 1128); conditions: anti-His Alexa647 antibody binding, higher = more signal;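 also: score merges feature fluorescence with signal-to-noise for each printed compound spot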
[10] = tested on: Human papillomavirus type 1a E7 protein (residues 1-88); experiment: HPV1a E7 small-molecule binders, primary screen, biochemical, small-molecule microarray, residues 1-88, 635 nm (AID 1129); conditions: small-molecule microarray binding, fluorescence 635 nm; higher = more signal
[11] = molecular target: Focal adhesion kinase 1 (Homo sapiens) (UniProt Q05397); experiment: small-molecule microarray binders of FAK, primary screen, biochemical, 635/667 nm fluorescence, BSA, DTT (AID 1130); conditions: PTK2 binding, 635 nm fluorescence, higher = more signal;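 also: composite of spot emission at 667 nm and signal to noise over triplicate slides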
Sequence of Focal adhesion kinase 1 (Homo sapiens) (Q05397 whole entry, looked up): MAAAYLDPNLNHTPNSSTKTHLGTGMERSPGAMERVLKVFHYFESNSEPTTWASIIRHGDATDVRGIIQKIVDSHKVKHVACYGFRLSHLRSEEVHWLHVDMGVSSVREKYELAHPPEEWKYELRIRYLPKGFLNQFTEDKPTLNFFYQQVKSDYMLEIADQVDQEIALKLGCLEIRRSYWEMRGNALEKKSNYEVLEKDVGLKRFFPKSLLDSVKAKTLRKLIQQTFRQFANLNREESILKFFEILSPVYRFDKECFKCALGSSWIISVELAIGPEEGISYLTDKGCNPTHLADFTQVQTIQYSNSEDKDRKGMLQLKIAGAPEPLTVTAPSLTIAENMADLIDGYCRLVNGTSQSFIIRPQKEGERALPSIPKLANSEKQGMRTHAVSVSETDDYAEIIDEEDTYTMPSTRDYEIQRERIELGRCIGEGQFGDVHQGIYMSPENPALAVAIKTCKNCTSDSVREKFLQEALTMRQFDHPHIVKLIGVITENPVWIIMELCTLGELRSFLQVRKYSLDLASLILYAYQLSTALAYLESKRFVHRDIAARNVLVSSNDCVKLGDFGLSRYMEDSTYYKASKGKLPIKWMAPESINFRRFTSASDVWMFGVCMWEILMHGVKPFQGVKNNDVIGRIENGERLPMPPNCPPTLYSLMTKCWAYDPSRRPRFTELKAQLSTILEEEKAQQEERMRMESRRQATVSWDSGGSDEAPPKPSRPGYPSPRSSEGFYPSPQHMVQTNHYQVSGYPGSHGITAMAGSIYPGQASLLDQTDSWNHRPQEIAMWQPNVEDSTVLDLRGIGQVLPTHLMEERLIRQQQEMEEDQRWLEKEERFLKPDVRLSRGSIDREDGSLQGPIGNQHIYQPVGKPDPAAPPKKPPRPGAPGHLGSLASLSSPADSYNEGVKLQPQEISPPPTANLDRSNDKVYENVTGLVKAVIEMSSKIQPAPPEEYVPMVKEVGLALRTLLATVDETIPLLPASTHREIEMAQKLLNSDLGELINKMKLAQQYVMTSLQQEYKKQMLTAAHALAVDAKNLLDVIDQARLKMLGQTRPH

[12] = tested on: Fibrinogen (Alexa647-labelled); experiment: fibrinogen binders on compound microarrays, profiling panel, artefact control for SMM control-protein annotation, biochemical, small-molecule microarray, 635/667 nm fluorescence (AID 1131); conditions: fibrinogen-A647 binding fluorescence, higher = more signal;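 also: z-score merges 667 nm fluorescence with per-spot signal-to-noise over triplicate slides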
[13] = molecular target: Follistatin (Homo sapiens) (UniProt P19883); experiment: follistatin binders on small-molecule microarrays, primary screen, biochemical, small-molecule microarray, 635/667 nm fluorescence (AID 1132); conditions: FST binding, 635 nm fluorescence, higher = more signal
Sequence of Follistatin (Homo sapiens) (P19883 whole entry, looked up): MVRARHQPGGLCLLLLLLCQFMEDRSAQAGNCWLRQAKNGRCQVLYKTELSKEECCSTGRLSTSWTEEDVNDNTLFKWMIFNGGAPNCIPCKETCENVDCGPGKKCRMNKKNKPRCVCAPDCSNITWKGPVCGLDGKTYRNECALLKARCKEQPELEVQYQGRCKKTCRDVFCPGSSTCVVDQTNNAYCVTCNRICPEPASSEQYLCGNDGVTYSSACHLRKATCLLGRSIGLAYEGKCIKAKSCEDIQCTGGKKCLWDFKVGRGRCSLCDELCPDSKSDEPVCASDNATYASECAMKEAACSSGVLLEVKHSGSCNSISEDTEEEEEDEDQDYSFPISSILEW

[14] = molecular target: Fibroblast growth factor 2 (Homo sapiens) (UniProt P09038); experiment: FGF2 binders on small-molecule microarrays, primary screen, biochemical, small-molecule microarray, 635/667 nm fluorescence (AID 1133); conditions: small-molecule microarray binding, FGF2, fluorescence 635/667; higher = more signal
Sequence of Fibroblast growth factor 2 (Homo sapiens) (P09038 whole entry, looked up): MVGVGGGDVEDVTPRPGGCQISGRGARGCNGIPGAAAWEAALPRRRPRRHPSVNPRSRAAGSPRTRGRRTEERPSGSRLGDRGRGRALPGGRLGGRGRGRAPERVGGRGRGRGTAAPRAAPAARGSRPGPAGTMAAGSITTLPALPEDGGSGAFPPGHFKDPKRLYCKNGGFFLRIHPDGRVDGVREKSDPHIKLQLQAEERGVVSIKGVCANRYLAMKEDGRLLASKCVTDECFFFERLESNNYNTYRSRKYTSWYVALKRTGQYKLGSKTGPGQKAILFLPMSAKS

[15] = mitochondrial membrane potential change in A549 cells, profiling panel, cell-based, JC-1 fluorescence, basal, 24 h, 100 nL (AID 1138); conditions: higher = more signal;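 also: A549 lung adenocarcinoma cells under basal conditions with no added stimulus; test concentration not given here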
Lefty1 = Lefty1 binders on small-molecule microarrays, primary screen, biochemical, small-molecule microarray, 635/667 nm fluorescence (AID 1139); conditions: small-molecule microarray binding, fluorescence 635/667; higher = more signal
[16] = tested on: wheat germ agglutinin (Triticum aestivum), Alexa647-labelled; experiment: wheat germ agglutinin binders on compound microarrays, profiling panel, artefact control for SMM control-protein annotation, biochemical, small-molecule microarray, 635/667 nm fluorescence (AID 1140); conditions: WGA-A647 binding, 635 nm fluorescence, higher = more signal;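 also: score merges 667 nm feature emission with signal to noise over triplicate slides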
[17] = molecular target: Luciferin 4-monooxygenase (Photinus pyralis) (UniProt P08659); experiment: firefly luciferase enzyme inhibitors, primary screen, biochemical, luminescence, purified enzyme, 2006 set (AID 1141); conditions: SteadyGlo luminescence, 30 min, higher = more signal, called active from +8 up or from −8 down;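 also: cell-free assay with purified firefly luciferase at 100 ng per well in PBS; test concentration not given here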
Sequence of Luciferin 4-monooxygenase (Photinus pyralis) (P08659 whole entry, looked up): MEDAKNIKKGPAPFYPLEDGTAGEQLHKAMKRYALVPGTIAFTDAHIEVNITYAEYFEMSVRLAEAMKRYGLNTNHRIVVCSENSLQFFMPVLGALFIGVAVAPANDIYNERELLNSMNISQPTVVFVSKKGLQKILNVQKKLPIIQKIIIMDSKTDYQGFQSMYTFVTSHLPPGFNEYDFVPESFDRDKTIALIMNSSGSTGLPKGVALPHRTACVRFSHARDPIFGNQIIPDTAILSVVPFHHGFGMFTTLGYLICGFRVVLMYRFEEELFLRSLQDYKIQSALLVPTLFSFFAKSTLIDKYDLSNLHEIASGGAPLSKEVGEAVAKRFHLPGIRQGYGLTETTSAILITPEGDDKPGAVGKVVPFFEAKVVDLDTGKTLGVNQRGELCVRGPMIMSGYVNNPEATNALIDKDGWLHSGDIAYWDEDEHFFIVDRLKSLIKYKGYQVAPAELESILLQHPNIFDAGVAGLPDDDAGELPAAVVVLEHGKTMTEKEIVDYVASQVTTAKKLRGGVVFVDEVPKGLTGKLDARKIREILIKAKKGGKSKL

## CC(=O)OC[C@H]1O[C@@H](ON=C(C)CCN2CCCc3nc(C)c(C)cc32)[C@H](OC(C)=O)[C@@H](OC(C)=O)[C@@H]1OC(C)=O
Albumin (Bos taurus)
  composite z-score: 0.449
[1]
  composite Z-score: 0.403 (inactive)
[2]
  composite z-score: -0.0587
[3]
  composite z-score: -0.0695
[4]
  composite z-score: 0.155
[5]
  composite z-score: 0.678
[6]
  composite z-score: 0.16
Sam68 (KHDRBS1)
  composite z-score: 1.13
[7]
  composite z-score: -0.144
[8]
  composite z-score: 1.03
[9]
  composite z-score: 0.269
[10]
  composite z-score: 1.15
[11]
  composite z-score: 0.36
[12]
  composite z-score: 0.602
[13]
  composite z-score: 0.881
[14]
  composite z-score: 0.664
[15]
  z-score: -1.13
Lefty1
  composite z-score: 0.889
[16]
  composite z-score: 0.476
[17]
  z-score: 0.788 (inactive)

## CC(CCN1CCc2nc(-c3ccccc3)c(-c3ccccc3)cc2C1)=NOC[C@@H](O)[C@H]1O[C@@H]2OC(C)(C)O[C@@H]2[C@H]1O
Albumin (Bos taurus)
  composite z-score: 0.535
[1]
  composite Z-score: 0.42 (inactive)
[2]
  composite z-score: -0.051
[3]
  composite z-score: -0.0291
[4]
  composite z-score: 0.0181
[5]
  composite z-score: 1
[6]
  composite z-score: 0.608
Sam68 (KHDRBS1)
  composite z-score: 1.13
[7]
  composite z-score: 0.507
[8]
  composite z-score: 0.696
[9]
  composite z-score: 0.107
[10]
  composite z-score: 0.94
[11]
  composite z-score: 0.182
[12]
  composite z-score: 0.925
[13]
  composite z-score: 0.521
[14]
  composite z-score: 0.409
[15]
  z-score: 2.07
Lefty1
  composite z-score: 1.07
[16]
  composite z-score: 0.393
[17]
  z-score: -0.116 (inactive)

## COC(=O)CC=C[C@@H](C)[C@@H](C=NOC(C)CN1CCCc2nc(C)c(C)cc21)OC (stereo not given in full)
Albumin (Bos taurus)
  composite z-score: 0.0374
[1]
  composite Z-score: 0.0236 (inactive)
[2]
  composite z-score: 0.0833
[3]
  composite z-score: -0.176
[4]
  composite z-score: -0.0864
[5]
  composite z-score: 0.132
[6]
  composite z-score: -0.201
Sam68 (KHDRBS1)
  composite z-score: 0.263
[7]
  composite z-score: 0.377
[8]
  composite z-score: 0.458
[9]
  composite z-score: 0.333
[10]
  composite z-score: 0.464
[11]
  composite z-score: 0.0673
[12]
  composite z-score: 0.233
[13]
  composite z-score: 0.6
[14]
  composite z-score: 0.604
[15]
  z-score: -0.27
Lefty1
  composite z-score: 0.677
[16]
  composite z-score: -0.0665
[17]
  z-score: 0.423 (inactive)

## CON=C[C@@H](NS(=O)(=O)c1ccc(C)cc1)[C@H](C)C=CCC(=O)OC
Albumin (Bos taurus)
  composite z-score: -0.625
[1]
  composite Z-score: -0.722 (inactive)
[2]
  composite z-score: -0.0173
[3]
  composite z-score: -0.14
[4]
  composite z-score: -0.374
[5]
  composite z-score: 0.0154
[6]
  composite z-score: 0.22
Sam68 (KHDRBS1)
  composite z-score: -1.35
[7]
  composite z-score: 1.26
[8]
  composite z-score: -0.0082
[9]
  composite z-score: 0.4
[10]
  composite z-score: -1.15
[11]
  composite z-score: 0.438
[12]
  composite z-score: -0.717
[13]
  composite z-score: 0.718
[14]
  composite z-score: 0.747
[15]
  z-score: 0.764
Lefty1
  composite z-score: 0.585
[16]
  composite z-score: -0.35
[17]
  z-score: -0.42 (inactive)

## CCOC(=O)[C@H](CC(C)C)NC(=O)CCC1CC(OC(=O)NCCc2ccc(F)cc2)CC2(CCCC(COC(=O)NCCc3ccccc3OC)O2)O1 (stereo not given in full)
Albumin (Bos taurus)
  composite z-score: 0.788
[1]
  composite Z-score: 0.0516 (inactive)
[2]
  composite z-score: -0.0647
[3]
  composite z-score: -0.0781
[4]
  composite z-score: 0.56
[5]
  composite z-score: 0.907
[6]
  composite z-score: 0.419
Sam68 (KHDRBS1)
  composite z-score: 1.29
[7]
  composite z-score: 0.337
[8]
  composite z-score: 1.09
[9]
  composite z-score: 1.35
[10]
  composite z-score: 0.903
[11]
  composite z-score: 0.0376
[12]
  composite z-score: 0.956
[13]
  composite z-score: 0.236
[14]
  composite z-score: 0.399
[15]
  z-score: 0.848
Lefty1
  composite z-score: 0.522
[16]
  composite z-score: 0.0393
[17]
  z-score: 0.109 (inactive)
